According to the supplement of paper PMC10849652:
Targets with a hit are over-represented here; the source holds about 8,800 in all. About 0.5% of all pairs of compound and target were hits.

What was measured:
Test in all cases: log2 fold change, soluble protein after heating vs DMSO (PISA); higher = thermal stabilisation; K562 lysate, 10 uM; active = over 0.2 and 3.5 SD of the protein, either way, in both replicates (recomputed)
vemurafenib = compound: CCCS(=O)(=O)Nc1ccc(F)c(C(=O)c2c[nH]c3ncc(-c4ccc(Cl)cc4)cc23)c1F [vemurafenib]
Summary of the method: (§1)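 The values are log-two fold changes in thermal stability compared with solvent controls and come from duplicates. They were obtained by TMTpro 16plex LC-MS/MS, with channel sums equalised, on the supernatant after 21,000xg for 90 min. That supernatant came from crude K562 extract at 1 mg/mL protein treated with 10 μM compound for 30 min, heated for 3 min across 48°C-58°C, pooled and brought to 0.5% NP-40 at 4°C.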

[1] = compound: CCCS(=O)(=O)Nc1ccc(F)c(C(=O)c2c[nH]c3ncc(Cl)cc23)c1F
Summary of the method: as §1

barasertib = compound: CCN(CCCOc1ccc2c(Nc3cc(CC(=O)Nc4cccc(F)c4)[nH]n3)ncnc2c1)CCOP(=O)(O)O [barasertib]
Summary of the method: as §1

[2] = compound: CC[C@@H]1C(=O)N(C)c2cnc(Nc3ccc(C(=O)NC4CCN(C)CC4)cc3OC)nc2N1C1CCCC1
Summary of the method: as §1

volasertib = compound: CC[C@@H]1C(=O)N(C)c2cnc(Nc3ccc(C(=O)N[C@H]4CC[C@H](N5CCN(CC6CC6)CC5)CC4)cc3OC)nc2N1C(C)C [volasertib]
Summary of the method: as §1

[3] = compound: CCn1c(C(=O)N(C2CC2)C2CC2)cc2c3c(ncn3C)c(Nc3cc(C)n(C)n3)nc21
Summary of the method: as §1

[4] = compound: CCn1cc(-c2ccnc3[nH]c(-c4cccc(CN(C)C)c4)cc23)c(-c2ccc(NC(=O)N(C)C)cc2)n1
Summary of the method: as §1

[5] = compound: CN1CCC(CNc2ccc3ncc(-c4cccc(OC(F)(F)F)c4)n3n2)CC1
Summary of the method: as §1

saracatinib = compound: CN1CCN(CCOc2cc(OC3CCOCC3)c3c(Nc4c(Cl)ccc5c4OCO5)ncnc3c2)CC1 [saracatinib]
Summary of the method: as §1

sotrastaurin = compound: CN1CCN(c2nc(C3=C(c4c[nH]c5ccccc45)C(=O)NC3=O)c3ccccc3n2)CC1 [sotrastaurin]
Summary of the method: as §1

alvocidib = compound: CN1CC[C@H](c2c(O)cc(O)c3c(=O)cc(-c4ccccc4Cl)oc23)[C@H](O)C1 [alvocidib]
Summary of the method: as §1

Tubastatin A = compound: CN1CCc2c(c3ccccc3n2Cc2ccc(C(=O)NO)cc2)C1 [Tubastatin A]
Summary of the method: as §1

[6] = compound: CNC(=O)C1=CC=CC=C1NC2=NC(=NC=C2Cl)NC3=C(C=C(C=C3)N4CCOCC4)OC
Summary of the method: as §1

defactinib = compound: CNC(=O)c1ccc(Nc2ncc(C(F)(F)F)c(NCc3nccnc3N(C)S(C)(=O)=O)n2)cc1 [defactinib]
Summary of the method: as §1

[7] = compound: CNc1nc(-c2ccc3c(N)n[nH]c3c2)cc(N2C[C@@H](C(=O)NC3CCCCC3)CC[C@H]2C)n1
Summary of the method: as §1

encorafenib = compound: COC(=O)N[C@@H](C)CNc1nccc(-c2cn(C(C)C)nc2-c2cc(Cl)cc(NS(C)(=O)=O)c2F)n1 [encorafenib]
Summary of the method: as §1

[8] = compound: COC(=O)[C@H](CCSC)NC(=O)C1=C(C=C(C=C1)NC[C@H](CS)N)C2=CC=CC=C2
Summary of the method: as §1

alisertib = compound: COc1cc(Nc2ncc3c(n2)-c2ccc(Cl)cc2C(c2c(F)cccc2OC)=NC3)ccc1C(=O)O [alisertib]
Summary of the method: as §1

[9] = compound: COc1cc2nc(-c3cc(F)ccc3O)nc(N[C@@H]3CNC[C@H]3C(C)(C)O)c2cc1OC
Summary of the method: as §1

gefitinib = compound: COc1cc2ncnc(Nc3ccc(F)c(Cl)c3)c2cc1OCCCN1CCOCC1 [gefitinib]
Summary of the method: as §1

Measured: log2 fold change

HSP90AA4P (UniProt Q58FG1)
Sequence of UniProt Q58FG1 (Q58FG1 whole entry, looked up): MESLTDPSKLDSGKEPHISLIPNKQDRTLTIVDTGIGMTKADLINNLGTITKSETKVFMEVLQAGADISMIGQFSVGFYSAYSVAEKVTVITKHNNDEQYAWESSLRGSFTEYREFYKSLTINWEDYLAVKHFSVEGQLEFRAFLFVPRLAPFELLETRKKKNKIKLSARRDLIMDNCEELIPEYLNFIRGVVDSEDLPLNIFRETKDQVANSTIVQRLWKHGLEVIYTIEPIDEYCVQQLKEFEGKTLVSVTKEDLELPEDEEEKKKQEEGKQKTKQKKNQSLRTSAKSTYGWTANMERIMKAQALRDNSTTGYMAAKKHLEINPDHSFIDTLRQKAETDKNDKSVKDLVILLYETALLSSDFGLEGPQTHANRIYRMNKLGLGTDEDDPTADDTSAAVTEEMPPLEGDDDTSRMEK
inactive: vemurafenib -0.002 | [1] 0 | barasertib 0.377 | [2] 0.006 | volasertib 0.005 | [3] -0.076 | [4] 0.26 | [5] 0.041 | saracatinib -0.03 | sotrastaurin 0.033 | alvocidib -0.228 | Tubastatin A 0.052 | [6] -0.081 | defactinib -0.213 | [7] -0.046 | encorafenib -0.022 | [8] 0.123 | alisertib -0.012 | [9] 0.068 | gefitinib 0.042

KARS1 (UniProt Q15046)
inactive: vemurafenib 0.003 | [1] -0.002 | barasertib 0.002 | [2] -0.072 | volasertib -0.026 | [3] 0.024 | [4] 0.046 | [5] -0.052 | saracatinib 0.004 | sotrastaurin 0.004 | alvocidib 0.027 | Tubastatin A -0.01 | [6] -0.037 | defactinib 0 | [7] -0.035 | encorafenib -0.028 | alisertib 0.012 | [9] -0.011 | gefitinib -0.022
active: [8] 0.379

IMPDH1 isoform 6 (UniProt P20839)
Sequence of UniProt P20839 (P20839 whole entry, looked up): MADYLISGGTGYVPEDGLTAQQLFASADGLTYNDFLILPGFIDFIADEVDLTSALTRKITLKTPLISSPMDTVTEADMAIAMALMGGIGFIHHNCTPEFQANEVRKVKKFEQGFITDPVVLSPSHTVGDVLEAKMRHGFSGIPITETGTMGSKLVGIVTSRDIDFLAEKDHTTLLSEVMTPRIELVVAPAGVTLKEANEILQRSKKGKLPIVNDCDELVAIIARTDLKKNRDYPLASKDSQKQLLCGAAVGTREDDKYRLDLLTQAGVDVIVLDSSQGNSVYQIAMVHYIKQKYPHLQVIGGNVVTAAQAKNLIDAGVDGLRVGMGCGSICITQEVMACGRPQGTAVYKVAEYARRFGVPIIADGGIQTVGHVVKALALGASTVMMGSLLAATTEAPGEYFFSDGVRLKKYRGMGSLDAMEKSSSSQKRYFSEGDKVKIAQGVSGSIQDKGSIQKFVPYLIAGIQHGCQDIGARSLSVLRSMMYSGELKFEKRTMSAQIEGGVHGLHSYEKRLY
active: Tubastatin A -0.226 | [8] -0.478
inactive: vemurafenib -0.006 | [1] -0.015 | barasertib -0.01 | [2] 0.003 | volasertib -0.002 | [3] -0.006 | [4] -0.128 | [5] 0.021 | saracatinib 0.003 | sotrastaurin -0.024 | alvocidib -0.009 | [6] 0.002 | defactinib -0.002 | [7] 0.018 | encorafenib -0.001 | alisertib 0.004 | [9] -0.002 | gefitinib 0.005

GNB1 (UniProt P62873)
Sequence of UniProt P62873 (P62873 whole entry, looked up): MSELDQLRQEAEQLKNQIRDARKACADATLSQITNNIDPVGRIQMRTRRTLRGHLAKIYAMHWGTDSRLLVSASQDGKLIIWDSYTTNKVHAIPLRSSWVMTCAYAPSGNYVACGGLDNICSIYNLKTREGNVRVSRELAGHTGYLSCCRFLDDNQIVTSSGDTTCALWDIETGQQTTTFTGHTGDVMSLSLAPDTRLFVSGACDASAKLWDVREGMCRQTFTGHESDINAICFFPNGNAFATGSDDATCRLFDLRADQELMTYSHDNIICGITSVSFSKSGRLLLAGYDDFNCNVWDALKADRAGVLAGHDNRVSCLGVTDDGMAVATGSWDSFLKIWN
active: sotrastaurin -0.287
inactive: vemurafenib -0.048 | [1] 0.124 | barasertib -0.016 | [2] -0.081 | volasertib 0.008 | [3] -0.037 | [4] -0.072 | [5] 0.05 | saracatinib -0.038 | alvocidib -0.095 | Tubastatin A 0.029 | [6] -0.023 | defactinib -0.028 | [7] -0.011 | encorafenib 0.007 | [8] 0.003 | alisertib -0.023 | [9] -0.011 | gefitinib -0.128

HECTD3 (UniProt Q5T447)
Sequence of UniProt Q5T447 (Q5T447 whole entry, looked up): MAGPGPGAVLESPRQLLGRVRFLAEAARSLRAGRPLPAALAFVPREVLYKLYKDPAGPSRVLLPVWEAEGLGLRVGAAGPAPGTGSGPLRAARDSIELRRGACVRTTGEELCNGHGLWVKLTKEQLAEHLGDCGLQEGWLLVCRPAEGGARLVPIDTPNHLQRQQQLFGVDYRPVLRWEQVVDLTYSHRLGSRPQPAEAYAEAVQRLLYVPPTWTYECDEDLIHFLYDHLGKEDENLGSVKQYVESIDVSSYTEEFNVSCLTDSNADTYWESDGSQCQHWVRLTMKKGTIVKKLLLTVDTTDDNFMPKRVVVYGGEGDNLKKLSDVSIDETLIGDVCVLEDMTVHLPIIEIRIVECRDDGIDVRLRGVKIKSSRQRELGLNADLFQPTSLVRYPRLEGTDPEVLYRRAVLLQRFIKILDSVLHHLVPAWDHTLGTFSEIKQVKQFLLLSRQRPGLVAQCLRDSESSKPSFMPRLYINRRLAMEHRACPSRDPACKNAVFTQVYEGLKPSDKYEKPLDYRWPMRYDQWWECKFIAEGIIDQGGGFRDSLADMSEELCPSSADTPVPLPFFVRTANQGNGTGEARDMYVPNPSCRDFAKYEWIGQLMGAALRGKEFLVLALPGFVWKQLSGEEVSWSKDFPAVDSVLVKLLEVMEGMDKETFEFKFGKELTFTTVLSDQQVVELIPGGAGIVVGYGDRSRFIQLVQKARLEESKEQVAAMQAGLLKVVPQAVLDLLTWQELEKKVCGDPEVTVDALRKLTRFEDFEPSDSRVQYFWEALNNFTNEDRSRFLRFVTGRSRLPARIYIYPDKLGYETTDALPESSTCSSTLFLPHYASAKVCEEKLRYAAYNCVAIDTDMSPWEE
inactive: vemurafenib -0.046 | [1] 0.007 | barasertib -0.039 | [2] -0.022 | volasertib -0.024 | [3] 0.018 | [4] -0.004 | [5] -0.027 | saracatinib 0.032 | sotrastaurin 0.027 | alvocidib 0.007 | Tubastatin A -0.047 | [6] 0.02 | defactinib 0.045 | [7] -0.023 | encorafenib 0.02 | [8] 0.11 | alisertib -0.015 | [9] 0.002 | gefitinib 0.014

HADHA (UniProt P40939)
inactive: vemurafenib 0.019 | [1] -0.002 | barasertib -0.103 | [2] -0.024 | volasertib 0.09 | [3] -0.036 | [4] 0.012 | [5] 0.071 | saracatinib -0.04 | sotrastaurin -0.025 | alvocidib -0.011 | Tubastatin A -0.003 | [6] 0.069 | defactinib -0.042 | [7] 0.037 | encorafenib -0.063 | [8] 0.088 | alisertib -0.017 | [9] -0.041 | gefitinib 0.021

HEATR6 (UniProt Q6AI08)
inactive: vemurafenib 0.052 | [1] 0.031 | barasertib 0.109 | [2] -0.076 | volasertib -0.019 | [3] 0.073 | [4] -0.001 | [5] -0.008 | saracatinib -0.007 | sotrastaurin 0.064 | alvocidib 0.03 | Tubastatin A -0.1 | [6] 0.025 | defactinib 0.011 | [7] 0.008 | encorafenib 0.039 | [8] 0.101 | alisertib -0.028 | [9] -0.01 | gefitinib 0.001

HAUS8 (UniProt Q9BT25)
Sequence of UniProt Q9BT25 (Q9BT25 whole entry, looked up): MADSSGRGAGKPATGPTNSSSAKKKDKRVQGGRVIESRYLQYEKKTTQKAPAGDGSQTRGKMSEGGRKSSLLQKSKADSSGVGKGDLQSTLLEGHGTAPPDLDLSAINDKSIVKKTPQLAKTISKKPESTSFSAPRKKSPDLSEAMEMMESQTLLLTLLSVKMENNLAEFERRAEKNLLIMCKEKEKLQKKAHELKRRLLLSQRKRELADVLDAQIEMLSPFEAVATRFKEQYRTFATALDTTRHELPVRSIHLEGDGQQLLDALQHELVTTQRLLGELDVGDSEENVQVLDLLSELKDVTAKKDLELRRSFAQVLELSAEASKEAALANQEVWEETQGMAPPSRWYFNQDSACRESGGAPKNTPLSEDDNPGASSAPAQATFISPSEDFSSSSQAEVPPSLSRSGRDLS
inactive: vemurafenib -0.042 | [1] 0.04 | barasertib -0.05 | [2] -0.049 | volasertib 0.037 | [3] -0.005 | [4] -0.048 | [5] 0.029 | saracatinib 0.031 | sotrastaurin -0.001 | alvocidib 0.067 | Tubastatin A -0.173 | [6] -0.012 | defactinib -0.06 | [7] 0.064 | encorafenib 0.063 | [8] -0.004 | alisertib -0.063 | [9] -0.075 | gefitinib -0.031

HMGB1 (UniProt P09429)
Sequence of UniProt P09429 (P09429 whole entry, looked up): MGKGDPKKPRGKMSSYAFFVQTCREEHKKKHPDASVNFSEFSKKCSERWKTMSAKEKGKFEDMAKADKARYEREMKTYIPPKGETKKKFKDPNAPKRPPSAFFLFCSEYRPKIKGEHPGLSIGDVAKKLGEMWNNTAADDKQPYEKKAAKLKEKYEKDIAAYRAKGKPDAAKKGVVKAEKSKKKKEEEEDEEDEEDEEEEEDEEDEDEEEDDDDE
active: [4] 0.389
inactive: vemurafenib -0.01 | [1] -0.014 | barasertib -0.013 | [2] 0.102 | volasertib 0.035 | [3] -0.039 | [5] -0.184 | saracatinib -0.011 | sotrastaurin -0.075 | alvocidib 0.126 | Tubastatin A 0.059 | [6] 0.01 | defactinib 0.074 | [7] 0.046 | encorafenib -0.006 | [8] -0.09 | alisertib -0.043 | [9] -0.025 | gefitinib -0.131

KBTBD2 (UniProt Q8IY47)
Sequence of UniProt Q8IY47 (Q8IY47 whole entry, looked up): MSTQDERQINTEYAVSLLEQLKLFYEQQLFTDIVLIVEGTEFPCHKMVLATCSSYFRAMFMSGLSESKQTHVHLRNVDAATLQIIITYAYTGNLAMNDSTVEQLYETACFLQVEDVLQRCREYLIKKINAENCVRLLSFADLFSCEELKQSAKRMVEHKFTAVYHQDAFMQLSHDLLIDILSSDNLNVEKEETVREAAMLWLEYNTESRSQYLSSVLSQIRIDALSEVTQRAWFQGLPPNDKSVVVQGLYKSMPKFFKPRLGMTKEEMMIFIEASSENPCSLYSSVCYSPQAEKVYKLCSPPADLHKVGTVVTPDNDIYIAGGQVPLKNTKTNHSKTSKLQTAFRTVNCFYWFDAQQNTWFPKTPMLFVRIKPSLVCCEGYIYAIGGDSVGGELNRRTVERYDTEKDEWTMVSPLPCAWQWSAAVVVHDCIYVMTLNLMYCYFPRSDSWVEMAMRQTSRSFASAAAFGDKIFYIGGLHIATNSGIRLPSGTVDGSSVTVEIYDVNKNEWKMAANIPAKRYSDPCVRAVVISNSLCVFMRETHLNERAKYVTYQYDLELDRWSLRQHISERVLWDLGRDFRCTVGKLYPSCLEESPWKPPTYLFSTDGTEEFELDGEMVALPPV
inactive: vemurafenib -0.035 | [1] 0.006 | barasertib 0.022 | [2] -0.018 | volasertib 0.013 | [3] -0.181 | [4] -0.166 | [5] 0.06 | saracatinib 0.031 | sotrastaurin -0.03 | alvocidib -0.073 | Tubastatin A 0.167 | [6] -0.009 | defactinib -0.013 | [7] -0.036 | encorafenib 0.018 | alisertib -0.053 | [9] -0.01 | gefitinib 0.028
active: [8] -0.362

HNRNPAB isoform 3 (UniProt Q99729)
Sequence of UniProt Q99729 (Q99729 whole entry, looked up): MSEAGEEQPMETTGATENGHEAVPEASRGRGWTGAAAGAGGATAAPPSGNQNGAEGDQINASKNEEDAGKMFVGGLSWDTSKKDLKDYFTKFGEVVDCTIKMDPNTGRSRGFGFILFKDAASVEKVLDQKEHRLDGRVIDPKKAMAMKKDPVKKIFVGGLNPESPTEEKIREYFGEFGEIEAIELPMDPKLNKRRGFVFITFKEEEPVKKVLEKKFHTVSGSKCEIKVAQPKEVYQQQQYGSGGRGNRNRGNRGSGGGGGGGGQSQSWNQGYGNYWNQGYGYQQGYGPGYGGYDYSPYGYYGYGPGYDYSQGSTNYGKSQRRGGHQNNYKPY
inactive: vemurafenib 0.018 | [1] -0.001 | barasertib -0.003 | [2] 0.033 | volasertib 0.019 | [3] 0.011 | [4] -0.096 | [5] -0.004 | saracatinib 0.027 | sotrastaurin -0.013 | alvocidib -0.018 | Tubastatin A 0.021 | [6] -0.018 | defactinib 0.017 | [7] 0.043 | encorafenib -0.012 | [8] -0.016 | alisertib -0.035 | [9] 0 | gefitinib 0.03

IMPDH2 (UniProt P12268)
inactive: vemurafenib 0.015 | [1] 0.009 | barasertib -0.056 | [2] -0.015 | volasertib 0.012 | [3] 0.039 | [4] 0.11 | [5] 0.01 | saracatinib -0.001 | sotrastaurin -0.005 | alvocidib 0.026 | [6] 0.013 | defactinib 0.03 | [7] 0.017 | encorafenib 0.021 | alisertib 0.029 | [9] -0.015 | gefitinib -0.023
active: Tubastatin A -0.226 | [8] -0.501

HMGB2 (UniProt P26583)
Sequence of UniProt P26583 (P26583 whole entry, looked up): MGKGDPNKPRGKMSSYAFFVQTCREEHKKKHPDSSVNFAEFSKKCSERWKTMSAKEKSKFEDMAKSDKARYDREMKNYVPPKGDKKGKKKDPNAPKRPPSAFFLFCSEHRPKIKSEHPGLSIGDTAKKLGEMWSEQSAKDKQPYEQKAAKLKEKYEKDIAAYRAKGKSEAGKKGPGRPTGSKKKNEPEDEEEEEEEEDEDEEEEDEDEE
active: [4] 0.283 | [5] -0.273
inactive: vemurafenib 0.003 | [1] 0.017 | barasertib -0.019 | [2] 0.037 | volasertib 0.014 | [3] 0.018 | saracatinib 0.007 | sotrastaurin -0.04 | alvocidib 0.134 | Tubastatin A 0.027 | [6] 0.023 | defactinib 0.003 | [7] 0.016 | encorafenib -0.006 | [8] -0.081 | alisertib -0.044 | [9] -0.022 | gefitinib -0.028

HNRNPH2 (UniProt P55795)
Sequence of UniProt P55795 (P55795 whole entry, looked up): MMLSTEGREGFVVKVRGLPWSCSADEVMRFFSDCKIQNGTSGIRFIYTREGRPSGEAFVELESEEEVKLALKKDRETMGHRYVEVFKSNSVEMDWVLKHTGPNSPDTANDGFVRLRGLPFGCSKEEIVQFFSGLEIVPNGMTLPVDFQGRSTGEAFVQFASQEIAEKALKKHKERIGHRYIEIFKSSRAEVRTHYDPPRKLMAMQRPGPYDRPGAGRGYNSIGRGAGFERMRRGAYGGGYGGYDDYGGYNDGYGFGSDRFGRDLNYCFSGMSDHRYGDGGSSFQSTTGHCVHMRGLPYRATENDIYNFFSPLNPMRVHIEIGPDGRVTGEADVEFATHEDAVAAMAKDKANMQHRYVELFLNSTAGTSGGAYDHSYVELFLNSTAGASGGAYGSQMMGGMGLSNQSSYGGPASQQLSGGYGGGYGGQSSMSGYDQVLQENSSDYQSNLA
inactive: vemurafenib -0.004 | [1] 0.025 | barasertib -0.003 | [2] 0.05 | volasertib -0.056 | [3] 0.008 | [4] -0.01 | [5] -0.056 | saracatinib -0.025 | sotrastaurin -0.074 | alvocidib -0.003 | Tubastatin A -0.209 | [6] 0.02 | defactinib 0.019 | [7] -0.043 | encorafenib 0.037 | [8] -0.032 | alisertib -0.004 | [9] -0.007 | gefitinib -0.047

HS1BP3 (UniProt Q53T59)
Sequence of UniProt Q53T59 (Q53T59 whole entry, looked up): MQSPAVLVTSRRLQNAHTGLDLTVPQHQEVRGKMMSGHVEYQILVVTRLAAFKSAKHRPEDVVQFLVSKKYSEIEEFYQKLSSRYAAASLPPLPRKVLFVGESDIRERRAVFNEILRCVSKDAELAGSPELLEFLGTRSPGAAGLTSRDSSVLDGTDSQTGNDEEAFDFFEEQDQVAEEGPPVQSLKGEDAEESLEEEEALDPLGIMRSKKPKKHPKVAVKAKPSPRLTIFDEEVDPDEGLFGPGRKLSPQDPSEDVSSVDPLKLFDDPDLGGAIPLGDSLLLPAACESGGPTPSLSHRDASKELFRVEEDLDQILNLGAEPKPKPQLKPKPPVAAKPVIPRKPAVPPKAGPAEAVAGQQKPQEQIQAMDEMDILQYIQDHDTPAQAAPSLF
inactive: vemurafenib -0.003 | [1] -0.012 | barasertib 0.056 | [2] 0.029 | volasertib -0.002 | [3] 0.014 | [4] -0.238 | [5] 0.092 | saracatinib 0.082 | sotrastaurin 0.013 | alvocidib -0.054 | Tubastatin A 0.034 | [6] -0.015 | defactinib -0.016 | [7] -0.052 | encorafenib 0.009 | [8] -0.088 | alisertib -0.021 | [9] 0.021 | gefitinib -0.031

INTS5 (UniProt Q6P9B9)
inactive: vemurafenib 0.052 | [1] -0.167 | barasertib 0.044 | [2] 0.042 | volasertib 0.223 | [3] 0.023 | [4] 0.029 | [5] -0.072 | saracatinib 0.069 | sotrastaurin -0.092 | alvocidib 0.038 | Tubastatin A -0.055 | [6] 0.027 | defactinib 0.017 | [7] -0.047 | encorafenib 0.02 | [8] -0.259 | alisertib 0.028 | [9] 0.013 | gefitinib 0.045
